The text below walks through data of PubChem BioAssay.

The nature of test [1]: small molecules captured by biotinylated probe aFSTL3 – biochemical, small-molecule microarray, fluorescence 635/667, stem cell growth factor project, primary screen (AID 1064).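 Further: measures binding of the biotinylated anti-FSTL3 antibody to printed compounds.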 To be noted: higher = more signal.
A short description of test [2]: binders from COS7 lysate, DM2A8 probe, primary screen, torsin A project, cell lysate, small-molecule microarray, fluorescence 635/667 (AID 1065). The note with it: higher = more signal, COS7 lysate expressing mutant human TOR1A.
A short description of test [3]: small molecules captured by biotinylated probe aFGF2 – biochemical, small-molecule microarray, fluorescence 635/667, stem cell growth factor project, primary screen (AID 1067).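 Further: measures binding of biotinylated aFGF2 protein to printed compounds on slides; z-score merges feature fluorescence and signal-to-noise across triplicate slides.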 The note with it: higher = more signal.
A short description of test [4]: small molecules captured by biotinylated probe aFGF10 – biochemical, small-molecule microarray, fluorescence 635/667, stem cell growth factor project, primary screen (AID 1071).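 Further: score merges 667 nm spot intensity and signal to noise from triplicate slides.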 The note with it: higher = more signal.
For test [5], the target named is Neurogenic locus notch homolog protein 2 (Homo sapiens) (UniProt Q04721). The test can be described thus: small molecules binding Notch2 protein – biochemical, small-molecule microarray, 635 nm fluorescence, stem cell growth factors, primary screen (AID 1073). The note with it: higher = more signal.
Sequence of Neurogenic locus notch homolog protein 2 (Homo sapiens) (Q04721 whole entry, looked up, canonical isoform): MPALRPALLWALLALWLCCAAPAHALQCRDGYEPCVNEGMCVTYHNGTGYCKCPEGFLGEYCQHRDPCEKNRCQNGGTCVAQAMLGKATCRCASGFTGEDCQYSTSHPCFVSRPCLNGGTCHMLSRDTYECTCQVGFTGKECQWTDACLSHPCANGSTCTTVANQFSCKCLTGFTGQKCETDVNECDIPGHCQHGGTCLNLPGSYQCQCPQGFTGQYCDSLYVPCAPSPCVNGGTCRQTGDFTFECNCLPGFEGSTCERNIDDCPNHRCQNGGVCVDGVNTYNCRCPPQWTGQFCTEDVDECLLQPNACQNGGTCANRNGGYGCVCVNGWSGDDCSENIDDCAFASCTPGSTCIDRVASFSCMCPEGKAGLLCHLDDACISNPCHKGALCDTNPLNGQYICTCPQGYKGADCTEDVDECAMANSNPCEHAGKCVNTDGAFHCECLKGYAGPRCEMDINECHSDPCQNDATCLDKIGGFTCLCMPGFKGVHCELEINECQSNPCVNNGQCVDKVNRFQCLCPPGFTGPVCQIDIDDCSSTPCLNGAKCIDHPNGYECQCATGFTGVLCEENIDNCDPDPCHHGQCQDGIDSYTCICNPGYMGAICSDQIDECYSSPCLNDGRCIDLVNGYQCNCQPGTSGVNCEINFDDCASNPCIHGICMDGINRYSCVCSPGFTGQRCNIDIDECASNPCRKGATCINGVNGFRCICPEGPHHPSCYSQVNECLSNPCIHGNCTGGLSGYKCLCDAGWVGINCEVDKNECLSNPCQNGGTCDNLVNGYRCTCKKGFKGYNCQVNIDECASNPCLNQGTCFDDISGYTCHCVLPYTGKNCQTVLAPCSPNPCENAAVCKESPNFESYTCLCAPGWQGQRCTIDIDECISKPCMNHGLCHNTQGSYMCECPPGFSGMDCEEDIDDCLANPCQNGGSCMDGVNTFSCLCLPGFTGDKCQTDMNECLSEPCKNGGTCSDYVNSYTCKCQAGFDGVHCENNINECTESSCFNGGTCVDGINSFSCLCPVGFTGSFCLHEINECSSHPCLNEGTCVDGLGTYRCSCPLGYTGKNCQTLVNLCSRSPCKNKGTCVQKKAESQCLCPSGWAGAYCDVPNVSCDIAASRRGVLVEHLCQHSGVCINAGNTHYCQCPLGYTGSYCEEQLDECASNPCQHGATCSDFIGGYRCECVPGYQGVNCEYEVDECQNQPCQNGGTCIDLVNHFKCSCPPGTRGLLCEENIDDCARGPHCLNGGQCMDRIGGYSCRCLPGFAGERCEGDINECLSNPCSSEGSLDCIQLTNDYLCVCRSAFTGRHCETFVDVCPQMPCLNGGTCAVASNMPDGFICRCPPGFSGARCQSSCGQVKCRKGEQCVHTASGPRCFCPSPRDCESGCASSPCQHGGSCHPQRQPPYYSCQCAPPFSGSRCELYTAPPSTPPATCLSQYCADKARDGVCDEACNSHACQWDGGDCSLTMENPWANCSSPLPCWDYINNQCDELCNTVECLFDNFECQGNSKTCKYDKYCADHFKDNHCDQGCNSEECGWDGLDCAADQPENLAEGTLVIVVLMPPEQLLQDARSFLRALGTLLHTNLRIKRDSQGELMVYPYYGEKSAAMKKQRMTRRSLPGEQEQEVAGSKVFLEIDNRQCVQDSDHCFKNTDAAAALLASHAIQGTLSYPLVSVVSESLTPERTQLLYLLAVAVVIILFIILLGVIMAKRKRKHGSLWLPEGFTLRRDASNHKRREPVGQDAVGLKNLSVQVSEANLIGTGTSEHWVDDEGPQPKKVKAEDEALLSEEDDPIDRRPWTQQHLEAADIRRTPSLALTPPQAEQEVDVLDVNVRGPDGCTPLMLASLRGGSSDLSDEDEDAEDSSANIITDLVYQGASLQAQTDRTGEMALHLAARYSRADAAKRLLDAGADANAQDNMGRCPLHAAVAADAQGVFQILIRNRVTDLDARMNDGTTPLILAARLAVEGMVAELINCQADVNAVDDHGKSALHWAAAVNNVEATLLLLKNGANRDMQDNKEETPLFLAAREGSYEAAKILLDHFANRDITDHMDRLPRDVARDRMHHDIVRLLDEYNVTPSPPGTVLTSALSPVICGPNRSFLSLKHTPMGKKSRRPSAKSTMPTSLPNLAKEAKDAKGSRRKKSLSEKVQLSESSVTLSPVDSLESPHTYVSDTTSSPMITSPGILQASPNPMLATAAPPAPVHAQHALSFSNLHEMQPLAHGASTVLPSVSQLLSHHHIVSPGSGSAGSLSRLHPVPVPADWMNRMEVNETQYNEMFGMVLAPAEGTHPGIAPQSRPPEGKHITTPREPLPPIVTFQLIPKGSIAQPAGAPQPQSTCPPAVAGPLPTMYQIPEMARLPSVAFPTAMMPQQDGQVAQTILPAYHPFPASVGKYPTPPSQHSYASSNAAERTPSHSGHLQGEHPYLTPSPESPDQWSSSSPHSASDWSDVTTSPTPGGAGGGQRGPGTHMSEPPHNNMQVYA
The target in test [6] is Pro-neuregulin-1, membrane-bound isoform (Homo sapiens) (UniProt Q02297). The test can be described thus: small molecules binding neuregulin-1 protein – biochemical, small-molecule microarray, fluorescence 635/667, psychiatric disease protein project, primary screen (AID 1075).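 Further: score combines 667 nm spot fluorescence with signal to noise.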 To be noted: NRG1 binding, 635 nm fluorescence, higher = more signal.
Sequence of Pro-neuregulin-1, membrane-bound isoform (Homo sapiens) (Q02297 whole entry, looked up, the tested form may be a part, canonical isoform): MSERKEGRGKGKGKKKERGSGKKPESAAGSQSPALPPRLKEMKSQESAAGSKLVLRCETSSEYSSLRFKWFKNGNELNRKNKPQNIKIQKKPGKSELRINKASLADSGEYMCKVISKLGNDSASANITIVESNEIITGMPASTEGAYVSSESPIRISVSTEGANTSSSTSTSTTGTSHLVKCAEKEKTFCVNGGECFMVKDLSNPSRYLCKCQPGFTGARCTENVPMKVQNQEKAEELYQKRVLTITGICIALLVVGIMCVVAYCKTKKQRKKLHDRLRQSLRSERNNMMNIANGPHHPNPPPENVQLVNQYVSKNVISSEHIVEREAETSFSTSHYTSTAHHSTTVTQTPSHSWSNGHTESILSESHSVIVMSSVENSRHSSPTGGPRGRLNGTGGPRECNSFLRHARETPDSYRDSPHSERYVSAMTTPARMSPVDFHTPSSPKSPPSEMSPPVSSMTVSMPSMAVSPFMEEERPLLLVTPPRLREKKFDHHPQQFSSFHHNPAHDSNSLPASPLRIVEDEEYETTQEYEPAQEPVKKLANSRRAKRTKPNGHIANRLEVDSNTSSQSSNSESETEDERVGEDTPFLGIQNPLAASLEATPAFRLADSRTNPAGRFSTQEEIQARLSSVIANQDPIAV
Test [7] concerns Neuregulin-1 EGF-like domain. The test can be described thus: small molecules binding NRG1 EGF domain – biochemical, small-molecule microarray, 635 nm fluorescence, primary screen (AID 1081).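 Further: binding of the protein to compounds printed on small-molecule microarray slides.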 The note with it: higher = more signal.
The nature of test [8]: FRG1 expression reporter modulators in myotubes – cell-based, C2C12 myotubes, firefly/Renilla luciferase, luminescence, FRG1 inhibition for FSHD, primary screen (AID 1084). To be noted: FRG1 promoter luciferase, higher = more signal, called active from +8 up or from −8 down.
Test [9] can be described thus: small molecules captured by biotinylated probe aFST – biochemical, small-molecule microarray, fluorescence 635/667, stem cell growth factor project, primary screen (AID 1086).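 Further: score merges 667 nm fluorescence with signal-to-noise of each printed compound spot.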 To be noted: higher = more signal.
The nature of test [10]: binders of probe aHhip on microarray, primary screen, stem cell growth factor project, biochemical, small-molecule microarray, fluorescence 635/667 (AID 1087).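 Further: score merges spot fluorescence at 667nm with spot signal to noise ratio.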 The note with it: higher = more signal.
The subject of test [11] is PRMT1 (protein arginine N-methyltransferase 1). The test can be described thus: small molecules binding arginine methyltransferase PRMT1 – biochemical, small-molecule microarray, 635 nm fluorescence, primary screen (AID 1088).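 Further: binding of Prmt1 protein to compounds spotted on small-molecule microarray slides.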 The note with it: higher = more signal.
A short description of test [12]: growth effects on S. cerevisiae YJM789 – YJM789 clinical isolate, OD600, 24 h, basal, primary screen (AID 1089).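 Further: growth of clinical yeast isolate S. cerevisiae YJM 789 seeded 1000 cells per well; test concentration not given here.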 To be noted: higher = more signal, called active from +8 up or from −8 down.
A short description of test [13]: S. pombe growth modifiers, basal conditions – strain 972, OD600, 24 h, no modulator, primary screen (AID 1090).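 Further: basal condition with compound alone and no growth modifier present; test concentration not given here.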 The note with it: S. pombe 972 growth, higher = more signal, called active from +8 up or from −8 down.
A short description of test [14]: budding yeast growth modifiers under rapamycin – strain BY4716, OD600, 96 h, primary screen (AID 1091). Further: test concentration not given here. The note with it: S. cerevisiae BY4716 + rapamycin, higher = more signal, called active from +8 up or from −8 down.
Test [15] deals with Torsin-1A-interacting protein 2 (Homo sapiens) (UniProt Q8NFQ8). The test can be described thus: small molecules binding lysate-expressed LULL1 – cell lysate, human LULL1 lysate, 635/667 nm fluorescence, primary screen (AID 1092).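 Further: probe is lysate of COS7 cells overexpressing human LULL1; score merges per-feature 667 nm fluorescence with signal-to-noise.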 To be noted: small-molecule microarray, hLULL1 lysate binding, 635 nm fluorescence; higher = more signal.
Sequence of Torsin-1A-interacting protein 2 (Homo sapiens) (Q8NFQ8 whole entry, looked up): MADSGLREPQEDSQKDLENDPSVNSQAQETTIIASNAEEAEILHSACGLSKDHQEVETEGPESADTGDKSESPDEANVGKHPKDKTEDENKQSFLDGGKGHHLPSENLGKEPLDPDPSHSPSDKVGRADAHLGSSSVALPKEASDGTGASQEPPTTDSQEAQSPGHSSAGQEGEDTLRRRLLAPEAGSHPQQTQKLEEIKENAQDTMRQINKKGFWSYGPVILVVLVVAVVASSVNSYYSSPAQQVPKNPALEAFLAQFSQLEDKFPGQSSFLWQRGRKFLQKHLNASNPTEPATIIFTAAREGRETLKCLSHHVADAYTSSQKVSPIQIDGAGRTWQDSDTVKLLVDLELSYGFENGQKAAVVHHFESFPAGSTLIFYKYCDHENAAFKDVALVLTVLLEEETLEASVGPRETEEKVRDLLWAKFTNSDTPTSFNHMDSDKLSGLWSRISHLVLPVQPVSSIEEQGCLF
Test [16] can be described thus: optical density change of DRC41 E. coli – strain DRC41, OD650, 24 h, E. coli filamentation project, primary screen (AID 1093).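 Further: MC1000 strain lacking acrAB efflux and sulA so SOS filamentation is blocked; test concentration not given here.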 The note with it: E. coli DRC41 growth, higher = more signal, called active from +8 up or from −8 down.
Test [17] is described as follows: probe aLefty2 binding to arrayed compounds – biochemical, biotinylated probe, 635/667 nm fluorescence, primary screen (AID 1094).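 Further: score merges spot fluorescence near 667 nm with spot signal-to-noise ratio.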 The note with it: small-molecule microarray, higher = more signal.
Test [18] deals with Noggin (protein binding on small-molecule microarray). The test can be described thus: small molecules binding Noggin protein – biochemical, 635/667 nm fluorescence, primary screen (AID 1095).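 Further: score merges 667 nm feature fluorescence with signal to noise over triplicate slides.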 To be noted: 635 nm fluorescence, higher = more signal.
In test [19] the target is Neurogenic locus notch homolog protein 3 (Homo sapiens) (UniProt Q9UM47). The test can be described thus: small molecules binding NOTCH3 protein – biochemical, 635/667 nm fluorescence, primary screen (AID 1096). The note with it: small-molecule microarray, 635 nm fluorescence, higher = more signal.
Test [20] can be described thus: probe aEGFR binding to arrayed compounds – biochemical, biotinylated probe, 635/667 nm fluorescence, primary screen (AID 1097).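 Further: probe is a biotinylated anti-EGFR antibody binding compounds printed on slides; score combines fluorescence near 667 nm and signal to noise of each spot.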 To be noted: small-molecule microarray, higher = more signal.

The source made the active and inactive calls.

As to `CCOC(=O)CCN1C(=O)[C@H]2[C@H]3[C@H](O)[C@H](O)CC(=NNC(=O)OCc4ccc(OC)cc4)[C@@H]3CC[C@H]2C1=O`, the composite z-score in [1] is -0.468; in test [2], 0.336; in test [3], -0.15; in test [4] it was 0.0569; in test [5], 0.0846; in [6], 0.863. Also, the composite z-score is 0.574 in test [7]; 0.15 in test [9]; 0.251 in [10]; 0.372 in test [11]; 0.97 in test [15]; -0.157 in [17]. Further, the composite z-score is 0.38 in [18], 1.08 in [19] and -0.0986 in test [20]. The z-score was 0.455 (inactive) in test [8]; -0.162 (inactive) in [12]; 0.151 (inactive) in [13]; -0.3 (inactive) in test [14]; 0.0856 (inactive) in test [16].

As to `O=C1[C@H]2[C@H]3[C@H](O)[C@H](O)CC(=NOC[C@@H](O)COCc4ccco4)[C@H]3CC[C@H]2C(=O)N1c1cccc(Oc2ccccc2)c1`, the composite z-score in [1] is -0.0639; in [2], 1.55; in [3], -0.187; in [4] it was -0.0105; in test [5], -1.31; in test [6], 0.141. Besides, the composite z-score in test [7] was 0.603; in test [9], -0.266; in [10] it was -0.16; in test [11] it was -0.267; in test [15], -0.306; in test [17], -0.172. The composite z-score in test [18] was 1.55; in test [19] it was -0.413; in test [20], -0.174. Moreover, the z-score in test [8] was -0.425 (inactive); in test [12], -0.19 (inactive); in [13], 0.549 (inactive); in test [14] it was -0.502 (inactive); in [16], 0.354 (inactive).

Take `CS(=O)(=O)CCOC(=O)C1=CC(CCCO)=CC(c2cccs2)N(Cc2cccc(OC(F)(F)F)c2)C=C1C(=O)OCCS(C)(=O)=O` (stereo not given): the composite z-score is -0.215 in test [1]; 1.76 in test [2]; -0.0753 in [3]; 0.0557 in [4]; 1.14 in [5]; 1.8 in test [6]. Besides, the composite z-score in test [7] is 1.14; in test [9] it was 0.425; in [10], -0.191; in test [11], 1.57; in test [15] it was 2.17; in test [17], 0.0651. Also, the composite z-score in test [18] was 0.025; in [19] it was 0.993; in test [20], 0.0269. The z-score was -0.176 (inactive) in test [8]; -0.522 (inactive) in test [12]; -2.82 (inactive) in test [13]; -1.34 (inactive) in [14]; -0.0221 (inactive) in test [16].

Consider `CCCNC(=O)[C@@H]1c2ccccc2C(=O)N(c2ccc(C)cn2)[C@H]1c1ccc(CO)cc1`, for which the composite z-score in test [1] was 0.901; in test [2] it was 0.0211; in test [3], -0.176; in [4], -0.857; in test [5], -1.01; in test [6] it was -0.465. For the same compound, the composite z-score in test [7] is 1.4; in test [9], -0.348; in test [10], -0.258; in [11] it was 0.129; in test [15], 0.553; in test [17] it was -0.0769. Further, the composite z-score in test [18] was -1.08; in test [19] it was -0.798; in test [20], -0.299. In addition, the z-score in test [8] was 0.213 (inactive); in [12], -1.03 (inactive); in test [13] it was -0.144 (inactive); in [14] it was -0.926 (inactive); in [16] it was -0.0365 (inactive).

For the compound `CCCNC(=O)OC[C@H]1O[C@H](CCON=CC[C@@H]2C=C[C@H](OC(C)=O)[C@@H](COC(C)=O)O2)C=C[C@@H]1Oc1ccc(OC)cc1`, the composite z-score is -0.458 in test [1]; 0.453 in test [2]; -0.112 in test [3]; 0.423 in test [4]; 0.605 in [5]; -0.367 in test [6]. Moreover, the composite z-score in test [7] is 0.576; in test [9], 0.014; in [10] it was -0.134; in test [11], 1.18; in [15] it was 0.667; in test [17], -0.0159. For the same compound, the composite z-score in [18] came out at 0.643; in test [19] it was 0.249; in test [20] it was 0.0486. Further, the z-score in [8] is 0.335 (inactive); in test [12], -0.704 (inactive); in test [13], 0.115 (inactive); in test [14], 0.023 (inactive); in test [16], 0.457 (inactive).

As to `C#C[C@@H](CC)O[Si](C#Cc1ccc(Oc2ccccc2)cc1)(C(C)C)C(C)C`, the composite z-score in test [1] is -0.321; in [2], 0.438; in [3], -0.201; in test [4], 0.247; in test [5], 0.824; in [6], 0.108. For the same compound, the composite z-score in test [7] is 0.0426; in test [9], 0.168; in test [10], -0.0193; in test [11], 1.29; in test [15], 0.964; in test [17] it was -0.152. In addition, the composite z-score is 0.269 in [18], 0.916 in [19] and -0.0028 in test [20]. Further, the z-score in [8] was 0.364 (inactive); in test [12] it was 0.356 (inactive); in test [13], -0.951 (inactive); in test [14] it was 1 (inactive); in test [16] it was -0.44 (inactive).
